Source: PubChem
BAZ2B inh: qHTS Assay for Inhibitors of BAZ2B | AlphaScreen BAZ2B-H3K14Ac peptide displacement | Potency, µM (highest dose often 114 µM), actives largely listed as inhibitors | 360,000 compounds, 4.4% hits | AID 504333, 2011; also: nearly all actives have a fitted effect of over 60% in size
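Protein-peptide AlphaScreen: BAZ2B 50 nM, b-H3K14Ac 50 nM, 1x PBS pH 7.4 + 0.01% Tween-20. Preincubation 30 min RT; cpd 30 min RT (top 110 uM); beads 20 min RT, light-protected.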
JMJD2A Tudor inh: qHTS Assay for Inhibitors of JMJD2A-Tudor Domain; AlphaScreen JMJD2A-Tudor / H3K4me3 peptide binding; 390,000 compounds, 4.4% hits; Potency, µM (highest dose often 114 µM), most hits filed as inhibitors; also: nearly all actives have a fitted effect of over 50% in size
VDR inhibitor: Inhibitors of the vitamin D receptor (VDR): qHTS | 400,000 compounds, 0.93% hits | VDR-SRC2-3 peptide fluorescence polarization, 2 h | Potency, µM, actives largely listed as inhibitors | Vitamin D3 receptor (Homo sapiens), P11473
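Reagent solutions, kept cold and dark, are dispensed first; compounds are then pinned in at 23 nl, plates briefly spun, and incubated 2 h at ambient temperature. Inhibition of VDR–SRC2-3 peptide binding is read by fluorescence polarization.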
HP1b chromo inh: HTS for Inhibitors of HP1-beta Chromodomain Interactions with Methylated Histone Tails; Chromobox protein homolog 1 (Homo sapiens), P83916; 390,000 compounds, 0.56% hits; Potency, µM (series often up to 114 µM), actives largely listed as inhibitors; AID 540317, 2011; AlphaScreen HP1-beta / biotin-H3K9me3 peptide binding; also: nearly all actives have a fitted effect of over 70% in size
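HP1-beta protein (50 nM final) preincubated 30 min at room temperature with biotinylated H3(1-18)K9me3 peptide (50 nM) in PBS pH 7.4, 0.01% Tween-20, then compound added for 30 min. AlphaScreen streptavidin donor/nickel chelate acceptor beads (10 ug/mL final), 30 min dark, luminescence read.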
PLK1 PBD inh: qHTS for Inhibitors of PLK1-PDB (polo-like kinase 1 - polo-box domain): Primary Screen | 360,000 compounds, 2.8% hits | Serine/threonine-protein kinase PLK1 (Homo sapiens), P53350 | Potency, µM, actives largely listed as inhibitors | AID 720504, 2013 | Plk1 PBD binding of FITC phosphopeptide, fluorescence polarization; also: series mostly up to about 57 µM; nearly all actives have a fitted effect of over 65% in size
G9a inh: qHTS Assay for Inhibitors of Histone Lysine Methyltransferase G9a. Potency, µM (highest dose often 102 µM), usual class: inhibitors. 350,000 compounds, 8.8% hits. Histone-lysine N-methyltransferase EHMT2 (Homo sapiens), Q96KQ7. G9a H3K9 monomethylation, AlphaScreen, 2 h; also: nearly all actives have a fitted effect of over 75% in size
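Readings reflect AlphaScreen signal from monomethyl-H3K9 antibody detection. HMT at 20 nM; substrate b-H3K9 500 nM; cofactor SAM 20 uM; 2 h RT reaction; compounds tested as titrations in qHTS with 15 min preincubation.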
Numbers stand for hits; . = inactive; ? = inconclusive; / = no result shown; [ ] = dose if it differs, or a comment. Rows were chosen to be rich in hits. Some 11% of all compounds tested hit in one or more screens of this group. Calls follow the shape of the dose curve; as a rule, active = well fitted curve in the direction sought with a large enough effect; inconclusive = small, poorly fitted or top-dose-only effect, or another doubt; inactive = no such curve, though single readings can be large; an effect the other way counts as inactive or inconclusive.

SMILES | BAZ2B inh | JMJD2A Tudor inh | VDR inhibitor | HP1b chromo inh | PLK1 PBD inh | G9a inh
CCCCNc1cc(=O)n(C)c(=O)[nH]1 | . | . | . | . | . | 50µM
C#CCOCCOCCOCCNc1nc(N2CCN(C(=O)[C@H]([C@@H](C)CC)n3cc([C@@H](N)Cc4ccc(O)cc4)nn3)CC2)nc(N2CCN(C(=O)[C@H](Cc3ccc(O)cc3)n3cc([C@@H](N)CC(C)C)nn3)CC2)n1 | 56µM | 14µM | . | . | . | ?
CC(C)NC(=O)c1cc(-c2ccco2)nn1-c1ccc(Cl)cc1 | 50µM | 35µM | ? | ? | . | 3.5µM
COc1ccccc1CNCC(=O)Nc1ccc(C#N)cc1 | 50µM | ? | . | . | . | 5.6µM
COc1ccc(S(=O)(=O)N2CCN(S(=O)(=O)c3ccc(OC)cc3)CC2)cc1 | . | . | / | / | / | .[12.7 µM]
Cc1ccc(Nc2cc(C)c3c(O)cccc3n2)cc1C | 45µM | ? | . | . | . | /
Cc1ccccc1Cn1c(O)c(N=NC(=S)Nc2ccccc2F)c2ccccc21 | ? | ? | . | ? | . | 13µM
CCCc1nc2nc(C)c(NS(=O)(=O)c3ccc(C(C)(C)C)cc3)c(=O)n2[nH]1 | . | . | . | . | . | 79µM
CCOC(=O)C1CCCN(Cc2cc(OC)c(O)c(OC)c2)C1 (stereo not drawn) | ? | 2.24µM | . | . | . | ?
COc1ccc2[nH]c3c(=O)n(CCCCCC(=O)NCCC(C)C)c(=S)[nH]c3c2c1 | . | . | . | . | . | .
S=C(NCc1ccco1)N1CCC(c2nc3ccccc3o2)CC1 | ? | . | . | . | . | ?
Cc1ccc(NC(=S)N2CCC(NC(=O)c3cccc(F)c3)CC2)cc1 | . | . | . | . | . | .
S=C1NC2(CCS1)Oc1ccccc1C1CC(c3ccccc3)=NN12 (stereo not drawn) | ? | / | / | / | / | 50.1µM
Cc1ccc(NC(=O)C(C)SCC(=O)Nc2ccc(F)cc2)cc1S(=O)(=O)N1CCOCC1 (stereo not drawn) | . | . | . | . | . | .
Cc1cn(C2CCCCC2)c(=O)n(-c2ccccc2)c1=O | / | . | . | . | . | /
CC(=O)c1cccc(NC2c3ccccc3C(=O)N2Cc2ccco2)c1 (stereo not drawn) | . | . | . | . | . | .
COc1ccc(C2CCCN2CC(O)COc2ccccc2C(C)C)cc1 (stereo not drawn) | . | . | . | . | . | .
N#CC1=C(N)C2=CCCC[C@H]2[C@H](c2ccccc2)C1(C#N)C#N | . | . | 79.4µM | . | . | ?
C=CCOc1ccc(/C=C2\N=C(C)OC2=O)cc1OC | . | . | ? | . | . | /
COC(=O)c1ccc(/C=N/Nc2nc(-c3ccc(C)cc3)cs2)cc1 | . | . | . | . | . | 79.4µM
Cc1nnc(SCCN2CCOCC2)n1C | ? | 1µM | . | ? | . | 35.5µM
C=CCN1CCc2c(cc(O)c(O)c2Br)[C@@H](c2ccccc2)C1 | / | ? | . | . | . | 8.9µM
Cc1ccc(S(=O)(=O)N2CC3(C)CN(S(=O)(=O)c4ccc(C)cc4)CC(C)(C2)C3=O)cc1 | . | . | . | . | . | .[12.7 µM]
C[C@@H]1CN([C@@H](C)CO)S(=O)(=O)c2ccc(-c3ccc(C#N)cc3)cc2O[C@@H]1CN(C)Cc1ccccn1 | / | / | / | / | . | /
COc1ccc(CNCCSc2nnnn2C)c(OC)c1OC | . | . | . | . | . | ?
SMILES | BAZ2B inh | JMJD2A Tudor inh | VDR inhibitor | HP1b chromo inh | PLK1 PBD inh | G9a inh
COC(=O)c1sccc1NC(=S)Nc1ccccc1 | . | . | . | . | . | 50.1µM
CCOc1ccc(C(=O)C(CCC(CN(C)C)C(=O)c2ccc(OCC)cc2)CN(C)C)cc1 (stereo not drawn) | ? | ? | ? | . | 27µM | ?
CCC(C)NC(=O)c1sc2nc(C)c(C(=O)Nc3ccc(C)cc3C)c(-c3ccc(NC(C)=O)cc3)c2c1N (stereo not drawn) | . | . | . | . | / | .
CN(C)C(=O)CSc1nc(-c2ccccc2)c(-c2ccccc2)o1 | ? | .[11.4 µM] | . | ? | . | 13µM
CCn1c(=O)c(C(=O)NNS(=O)(=O)c2ccc(Br)cc2)c(O)c2ccccc21 | . | . | . | . | . | /
O=c1[nH]c2ccccc2c(O)c1SCCO | 50µM | 22µM | . | . | . | /
Cc1cc(C)cc(N(C(=O)CNC(=O)c2ccco2)C(C(=O)NC2CCCCC2)c2ccncc2)c1 (stereo not drawn) | . | . | . | . | . | .
CCSc1nc(-c2cccs2)nc2ccccc12 | . | ? | . | . | 24µM | .
O=C(NCCC(=O)N1CCN(c2ccc(F)cc2)CC1)c1ccco1 | . | . | . | . | . | 50µM
Cc1nc(-c2coc3cc(C)c(N=O)c(O)c3/c2=N\N)cs1 | ? | . | . | . | . | 50µM
Cc1nc2ccccn2c1C(=O)N/N=C/c1ccc(F)cc1 | . | . | . | . | . | .
O=C(O)Cn1cc(/C=c2/sc3nc4ccccc4n3c2=O)c2ccccc21 | ? | 56.2µM | . | ? | ? | 50.1µM
O=C(Nc1ccccc1)N1CC[C@@]2(CCCN(C(=O)c3cnccn3)C2)C1 | / | / | . | / | / | ?
Cc1cnc(-c2nc3ccccc3n2C(C)C(=O)Nc2c(C)cccc2C)cn1 (stereo not drawn) | / | / | / | / | . | /
Clc1ccc(OCCOCCN2CCc3ccccc3C2)c(Cl)c1 | . | . | . | . | . | .
O=C(CN1CCN(S(=O)(=O)c2ccccc2)CC1)N1CCCCC1 | . | . | ? | . | . | .[12.7 µM]
Cc1[nH]c2ccccc2c1C(=O)C(C)OC(=O)c1ccc(NC(=O)CC#N)cc1 (stereo not drawn) | . | . | . | . | . | .
Clc1cccc(CNc2ccn3nc(-c4cccc(OCc5ccccc5)c4)cc3n2)c1 | / | / | / | / | . | /
COc1cc(NS(=O)(=O)c2ccc(C)cc2C)cc(OC)c1OC | ? | . | . | . | . | 79.4µM
O=C(N/N=C\c1ccc(Br)o1)C1COc2ccccc2O1 (stereo not drawn) | 50.1µM | 39.8µM | . | ? | 16.8µM | ?
NC(=O)c1c(NC(=O)c2cccnc2Cl)sc2c1CCCC2 | . | . | . | . | . | 18µM
COc1ccc(CNC(=O)c2cnc3n(c2=O)CCS3)cc1 | . | . | . | . | . | 44.7µM
